Reference: PubChem BioAssay
Activity calls are given as the source filed them.

Assays:
[1] = anti-His antibody binders, primary screen, artefact control for SMM control protein annotation, biochemical, small-molecule microarray, 635 nm fluorescence (AID 1128); details: anti-His Alexa647 antibody binding, higher = more signal;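 also: score merges feature fluorescence with signal-to-noise for each printed compound spot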
[2] = test system: Human papillomavirus type 1a E7 protein (residues 1-88); assay: HPV1a E7 small-molecule binders, primary screen, biochemical, small-molecule microarray, residues 1-88, 635 nm (AID 1129); details: small-molecule microarray binding, fluorescence 635 nm; higher = more signal
[3] = target: Focal adhesion kinase 1 (Homo sapiens) (UniProt Q05397); assay: small-molecule microarray binders of FAK, primary screen, biochemical, 635/667 nm fluorescence, BSA, DTT (AID 1130); details: PTK2 binding, 635 nm fluorescence, higher = more signal;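 also: composite of spot emission at 667 nm and signal to noise over triplicate slides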
[4] = test system: Fibrinogen (Alexa647-labelled); assay: fibrinogen binders on compound microarrays, profiling panel, artefact control for SMM control-protein annotation, biochemical, small-molecule microarray, 635/667 nm fluorescence (AID 1131); details: fibrinogen-A647 binding fluorescence, higher = more signal;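 also: z-score merges 667 nm fluorescence with per-spot signal-to-noise over triplicate slides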
[5] = target: Follistatin (Homo sapiens) (UniProt P19883); assay: follistatin binders on small-molecule microarrays, primary screen, biochemical, small-molecule microarray, 635/667 nm fluorescence (AID 1132); details: FST binding, 635 nm fluorescence, higher = more signal
[6] = target: Fibroblast growth factor 2 (Homo sapiens) (UniProt P09038); assay: FGF2 binders on small-molecule microarrays, primary screen, biochemical, small-molecule microarray, 635/667 nm fluorescence (AID 1133); details: small-molecule microarray binding, FGF2, fluorescence 635/667; higher = more signal
[7] = mitochondrial membrane potential change in A549 cells, profiling panel, cell-based, JC-1 fluorescence, basal, 24 h, 100 nL (AID 1138); details: higher = more signal;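 also: A549 lung adenocarcinoma cells under basal conditions with no added stimulus; test concentration not given here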
Lefty1 = Lefty1 binders on small-molecule microarrays, primary screen, biochemical, small-molecule microarray, 635/667 nm fluorescence (AID 1139); details: small-molecule microarray binding, fluorescence 635/667; higher = more signal
[8] = test system: wheat germ agglutinin (Triticum aestivum), Alexa647-labelled; assay: wheat germ agglutinin binders on compound microarrays, profiling panel, artefact control for SMM control-protein annotation, biochemical, small-molecule microarray, 635/667 nm fluorescence (AID 1140); details: WGA-A647 binding, 635 nm fluorescence, higher = more signal;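 also: score merges 667 nm feature emission with signal to noise over triplicate slides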
[9] = target: Luciferin 4-monooxygenase (Photinus pyralis) (UniProt P08659); assay: firefly luciferase enzyme inhibitors, primary screen, biochemical, luminescence, purified enzyme, 2006 set (AID 1141); details: SteadyGlo luminescence, 30 min, higher = more signal, called active from +8 up or from −8 down;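 also: cell-free assay with purified firefly luciferase at 100 ng per well in PBS; test concentration not given here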
Luciferin 4-monooxygenase (Photinus pyralis), sequence (P08659 whole entry, looked up): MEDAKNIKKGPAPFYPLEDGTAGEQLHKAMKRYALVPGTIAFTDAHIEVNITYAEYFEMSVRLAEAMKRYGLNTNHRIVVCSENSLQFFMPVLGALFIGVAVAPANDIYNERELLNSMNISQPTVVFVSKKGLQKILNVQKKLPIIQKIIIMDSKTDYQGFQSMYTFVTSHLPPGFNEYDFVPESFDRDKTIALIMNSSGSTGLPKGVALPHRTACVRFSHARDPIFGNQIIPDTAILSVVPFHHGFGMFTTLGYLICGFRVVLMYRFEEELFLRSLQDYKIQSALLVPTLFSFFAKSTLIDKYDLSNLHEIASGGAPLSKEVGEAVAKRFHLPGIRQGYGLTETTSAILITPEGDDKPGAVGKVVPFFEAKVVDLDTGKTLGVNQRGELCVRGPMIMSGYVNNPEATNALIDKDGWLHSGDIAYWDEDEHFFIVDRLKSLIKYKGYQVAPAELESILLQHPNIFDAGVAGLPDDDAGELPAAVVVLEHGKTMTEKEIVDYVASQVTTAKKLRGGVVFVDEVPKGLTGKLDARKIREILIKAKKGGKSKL

Fibroblast growth factor 2 (Homo sapiens), sequence (P09038 whole entry, looked up): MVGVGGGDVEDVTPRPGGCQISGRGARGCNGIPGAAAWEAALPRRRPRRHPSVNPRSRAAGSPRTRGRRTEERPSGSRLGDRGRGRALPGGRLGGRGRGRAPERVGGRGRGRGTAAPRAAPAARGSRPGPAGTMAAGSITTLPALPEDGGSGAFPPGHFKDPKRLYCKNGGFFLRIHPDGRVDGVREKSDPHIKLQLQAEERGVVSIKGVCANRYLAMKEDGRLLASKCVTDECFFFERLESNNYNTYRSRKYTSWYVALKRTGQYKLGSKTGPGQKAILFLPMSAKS
Focal adhesion kinase 1 (Homo sapiens), sequence (Q05397 whole entry, looked up): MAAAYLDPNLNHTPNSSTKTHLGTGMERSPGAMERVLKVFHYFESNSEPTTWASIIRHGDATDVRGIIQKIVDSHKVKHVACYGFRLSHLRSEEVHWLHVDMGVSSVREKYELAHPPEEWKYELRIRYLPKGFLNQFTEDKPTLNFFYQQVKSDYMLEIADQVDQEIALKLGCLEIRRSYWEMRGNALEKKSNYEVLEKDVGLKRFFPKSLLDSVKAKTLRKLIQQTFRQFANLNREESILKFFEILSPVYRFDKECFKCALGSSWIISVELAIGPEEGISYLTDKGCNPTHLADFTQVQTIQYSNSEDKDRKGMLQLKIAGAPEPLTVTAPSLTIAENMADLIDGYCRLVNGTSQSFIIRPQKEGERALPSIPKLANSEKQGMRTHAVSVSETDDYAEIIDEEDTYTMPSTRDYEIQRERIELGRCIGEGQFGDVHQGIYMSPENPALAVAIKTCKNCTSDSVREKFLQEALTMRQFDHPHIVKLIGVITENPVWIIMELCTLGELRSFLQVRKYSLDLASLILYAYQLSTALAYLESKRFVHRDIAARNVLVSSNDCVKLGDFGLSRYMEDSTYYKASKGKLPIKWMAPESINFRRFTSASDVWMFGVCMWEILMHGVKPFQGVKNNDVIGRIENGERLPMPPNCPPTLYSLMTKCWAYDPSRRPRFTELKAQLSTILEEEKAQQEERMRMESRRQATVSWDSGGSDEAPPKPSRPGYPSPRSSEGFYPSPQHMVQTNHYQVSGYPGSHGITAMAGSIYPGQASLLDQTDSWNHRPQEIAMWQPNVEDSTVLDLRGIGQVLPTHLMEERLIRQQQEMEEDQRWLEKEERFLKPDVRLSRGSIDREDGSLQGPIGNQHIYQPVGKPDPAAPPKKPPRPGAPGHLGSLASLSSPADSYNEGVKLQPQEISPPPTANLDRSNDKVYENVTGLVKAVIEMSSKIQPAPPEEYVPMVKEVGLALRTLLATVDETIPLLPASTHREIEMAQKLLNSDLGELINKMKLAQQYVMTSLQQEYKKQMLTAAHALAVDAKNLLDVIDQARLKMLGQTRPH
Follistatin (Homo sapiens), sequence (P19883 whole entry, looked up): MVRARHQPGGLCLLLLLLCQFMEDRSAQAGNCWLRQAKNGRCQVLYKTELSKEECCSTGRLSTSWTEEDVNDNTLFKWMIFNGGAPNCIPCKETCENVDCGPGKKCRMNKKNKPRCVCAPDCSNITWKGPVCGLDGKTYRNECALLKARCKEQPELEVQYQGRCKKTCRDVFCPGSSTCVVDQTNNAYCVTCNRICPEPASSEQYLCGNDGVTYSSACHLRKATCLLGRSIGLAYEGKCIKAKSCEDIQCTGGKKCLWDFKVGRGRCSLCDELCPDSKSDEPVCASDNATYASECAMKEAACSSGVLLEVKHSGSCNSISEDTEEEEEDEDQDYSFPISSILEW

Structure (SMILES): COCCOC(=O)N1C(=O)[C@@]2(c3cc(C#CC4(O)CCCCCC4)ccc31)[C@H](c1ccc(O)cc1)N1[C@H](c3ccccc3)[C@H](c3ccccc3)OC(=O)[C@H]1[C@@H]2C(=O)Nc1nc2ccccc2s1
- composite z-score [1]: 0.84
- composite z-score [2]: 1.19
- composite z-score [3]: 0.482
- composite z-score [4]: 0.97
- composite z-score [5]: 1.18
- composite z-score [6]: 1.05
- z-score [7]: -1.85
- composite z-score (Lefty1): 0.562
- composite z-score [8]: 0.227
- z-score [9]: -0.715 (inactive)

Structure (SMILES): [N-]=[N+]=NCc1ccccc1[C@@H]1OC(c2ccc(OCCCO)cc2)=N[C@]1(CCS(=O)(=O)c1ccccc1)C(=O)NCCN1CCOCC1
- composite z-score [1]: 1.68
- composite z-score [2]: 1.29
- composite z-score [3]: 0.261
- composite z-score [4]: 1.03
- composite z-score [5]: 1.43
- composite z-score [6]: 0.913
- z-score [7]: 0.721
- composite z-score (Lefty1): 0.684
- composite z-score [8]: 1.31
- z-score [9]: -2.52 (inactive)

Structure (SMILES): CC1CC/C=C\[C@H]2OC34C=CCN(Cn5nnc6ccccc65)C(=O)[C@H]3N(C(CO)C(C)C)C(=O)[C@@H]4C2C(=O)O1 (stereo not given in full)
- composite z-score [1]: 1.63
- composite z-score [2]: 0.19
- composite z-score [3]: 0.0406
- composite z-score [4]: 0.422
- composite z-score [5]: -0.311
- composite z-score [6]: -0.464
- z-score [7]: -0.408
- composite z-score (Lefty1): -0.2
- composite z-score [8]: 1.09
- z-score [9]: 0.178 (inactive)

Structure (SMILES): C=CCNC(=O)[C@@H]1[C@H]2C(=O)O[C@H](c3ccccc3)[C@H](c3ccccc3)N2[C@H](c2ccc(OCCO)cc2)[C@@]12C(=O)Nc1ccc(C#Cc3ccc(OC)cc3)cc12
- composite z-score [1]: 0.785
- composite z-score [2]: 1.18
- composite z-score [3]: 0.452
- composite z-score [4]: 0.798
- composite z-score [5]: 1.42
- composite z-score [6]: 0.989
- z-score [7]: -1.87
- composite z-score (Lefty1): 1.57
- composite z-score [8]: 1.17
- z-score [9]: -0.398 (inactive)

Structure (SMILES): CC(C)[C@@H](CO)NC(=O)[C@H]1[C@@H](c2ccccc2)N(c2ccccc2)O[C@@H]1C
- composite z-score [1]: 0.398
- composite z-score [2]: -0.253
- composite z-score [3]: -0.168
- composite z-score [4]: 0.0711
- composite z-score [5]: 0.104
- composite z-score [6]: 0.0808
- z-score [7]: 0.204
- composite z-score (Lefty1): 0.216
- composite z-score [8]: 0.149
- z-score [9]: -0.21 (inactive)

Structure (SMILES): O=C1O[C@H](c2ccccc2)[C@H](c2ccccc2)N2[C@H]1[C@@H](C(=O)O)[C@]1(C(=O)Nc3ccc(C#CC4=CCCCC4)cc31)[C@H]2c1ccccc1OCCO
- composite z-score [1]: 1.76
- composite z-score [2]: 1.23
- composite z-score [3]: 0.827
- composite z-score [4]: 0.922
- composite z-score [5]: 1.26
- composite z-score [6]: 1.08
- z-score [7]: -2.56
- composite z-score (Lefty1): 1.63
- composite z-score [8]: 1.18
- z-score [9]: -6.51 (inactive)

Structure (SMILES): CCOC(=O)C[C@H]1[C@H](OC(=O)c2ccc(C(=O)c3ccccc3)cc2)[C@@H](NC(=O)c2ccc(-c3ccccc3)cc2)c2cc(OCCCO)ccc2N1C(=O)c1ccccc1
- composite z-score [1]: 0.256
- composite z-score [2]: 0.87
- composite z-score [3]: 0.644
- composite z-score [4]: 0.803
- composite z-score [5]: 0.559
- composite z-score [6]: 0.59
- z-score [7]: -0.187
- composite z-score (Lefty1): 0.712
- composite z-score [8]: 0.131
- z-score [9]: -0.265 (inactive)

Structure (SMILES): CCCC[C@H]1OB(O)C[C@H]2C1=C(COc1ccccc1)C[C@H]1C(=O)N(C)C(=O)[C@H]12
- composite z-score [1]: -0.0391
- composite z-score [2]: 0.0417
- composite z-score [3]: -0.281
- composite z-score [4]: -0.0052
- composite z-score [5]: 1.24
- composite z-score [6]: 0.473
- z-score [7]: 0.284
- composite z-score (Lefty1): 0.576
- composite z-score [8]: 0.0686
- z-score [9]: -0.718 (inactive)

Structure (SMILES): C=C(CCCC)C(=O)CC[C@H](OC(=O)c1cccnc1)c1ccccc1OCCO
- composite z-score [1]: 0.984
- composite z-score [2]: -0.513
- composite z-score [3]: 0.0467
- composite z-score [4]: -0.633
- composite z-score [5]: 0.537
- composite z-score [6]: 1.32
- z-score [7]: 1.08
- composite z-score (Lefty1): 0.785
- composite z-score [8]: 0.14
- z-score [9]: -0.288 (inactive)

Structure (SMILES): C=C(COC)/C(=C/C[C@H](OC(=O)c1ccncc1)c1ccc(OCCO)cc1)c1cnc2ccccc2c1
- composite z-score [1]: 1.96
- composite z-score [2]: 1.2
- composite z-score [3]: 0.111
- composite z-score [4]: 0.967
- composite z-score [5]: 1.38
- composite z-score [6]: 1.02
- z-score [7]: -0.0174
- composite z-score (Lefty1): 1.33
- composite z-score [8]: 1.47
- z-score [9]: -1.34 (inactive)

Structure (SMILES): O=C1OCC=C[C@H]2OC34C=CCN(c5ccc6ccccc6c5)C(=O)[C@H]3N(CCCCCCO)C(=O)[C@@H]4[C@@H]12 (stereo not given in full)
- composite z-score [1]: 2.67
- composite z-score [2]: -0.593
- composite z-score [3]: 0.806
- composite z-score [4]: -0.9
- composite z-score [5]: -1.18
- composite z-score [6]: -0.595
- z-score [7]: 1.16
- composite z-score (Lefty1): -0.732
- composite z-score [8]: -0.434
- z-score [9]: -0.875 (inactive)

Structure (SMILES): O=C1NCC(=O)N2[C@@H]1C[C@@H](C(=O)O)[C@H]2c1cccc(OCCO)c1
- composite z-score [1]: 1.85
- composite z-score [2]: 1.34
- composite z-score [3]: 4.87
- composite z-score [4]: 0.654
- composite z-score [5]: 1.52
- composite z-score [6]: 1.5
- z-score [7]: 0.221
- composite z-score (Lefty1): 1.84
- composite z-score [8]: 1.45
- z-score [9]: -0.707 (inactive)

Structure (SMILES): C=CCOC(=O)[C@H]1[C@@H]2C(=O)O[C@@H](c3ccccc3)[C@@H](c3ccccc3)N2[C@@H](c2ccc(OCCOC(=O)[C@@H]3C[C@@H]4C(=O)N5CCC[C@H]5C(=O)N4[C@@H]3c3cccc(OCCO)c3)cc2)[C@]12C(=O)Nc1ccccc12
- composite z-score [1]: 2.53
- composite z-score [2]: 1.19
- composite z-score [3]: 0.701
- composite z-score [4]: 0.686
- composite z-score [5]: 1.3
- composite z-score [6]: 1.51
- z-score [7]: -1.5
- composite z-score (Lefty1): 1.14
- composite z-score [8]: 0.847
- z-score [9]: -0.187 (inactive)

Structure (SMILES): C=C(CCCC)/C(=C/C[C@@H](OC(C)=O)c1ccccc1OCCO)c1cnc2ccccc2c1
- composite z-score [1]: 1.46
- composite z-score [2]: 0.356
- composite z-score [3]: 0.0147
- composite z-score [4]: 0.143
- composite z-score [5]: 1.31
- composite z-score [6]: 0.908
- z-score [7]: 0.222
- composite z-score (Lefty1): 0.736
- composite z-score [8]: 0.454
- z-score [9]: -0.754 (inactive)

Structure (SMILES): O=C1O[C@H](c2ccccc2)[C@H](c2ccccc2)N2[C@H]1[C@@H](C(=O)O)[C@]1(C(=O)Nc3ccc(C#CCCO)cc31)[C@H]2c1ccc(O)cc1
- composite z-score [1]: 0.0887
- composite z-score [2]: 0.0227
- composite z-score [3]: 0.724
- composite z-score [4]: -0.862
- composite z-score [5]: 0.771
- composite z-score [6]: -0.317
- z-score [7]: 1.07
- composite z-score (Lefty1): -0.279
- composite z-score [8]: 0.349
- z-score [9]: -1.72 (inactive)

Structure (SMILES): Cc1ccc(S[C@]2(C(=O)NCCN3CCOCC3)CC(=O)N(Cc3ccccc3)[C@@H]2c2ccc(CO)cc2I)cc1
- composite z-score [1]: 1.75
- composite z-score [2]: -0.104
- composite z-score [3]: 0.217
- composite z-score [4]: -1.42
- composite z-score [5]: -0.422
- composite z-score [6]: -1.2
- z-score [7]: 0.0777
- composite z-score (Lefty1): -1.08
- composite z-score [8]: -0.592
- z-score [9]: 0.4 (inactive)
